PubChem BioAssay
“And” between values parts separate entries of the source, which are not always exact repeats. Equal values may be shown once. The source made the active and inactive calls. Unless noted, how the calls were made is not given here.

What was measured:
[1] = polyglutamine-triggered caspase-3 activation inhibitors, cell-based (AID 1583); settings: polyglutamine-induced caspase-3 activation, cell assay; stronger effect = higher value;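 tested at 10 µM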
[2] = circadian clock period modulators, cell-based, LOPAC library, luminescence reporter (AID 2774); settings: circadian reporter cells, at 7 µM, actives lie on both sides;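 further: values are relative to mean of DMSO wells on each plate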
[3] = Cy5 fluorescence quenching or enhancement artefacts, artefact control for HCV NS3 helicase inhibitor project, biochemical, LOPAC1280 (AID 687037); settings: Cy5-DNA-NS3h complex fluorescence interference counterscreen
[4] = stimulators of nuclear beta-catenin in C2C12, primary screen, imaging, WNT3A-conditioned medium, mouse C2C12, NPC library (AID 1117326; in the data active means nuclear beta-catenin stimulation mostly above about 4.2%, no sharp cut-off; inactive means mostly below about 10%); settings: stronger effect = higher value
[5] = stimulators of insulin release from INS-1E, primary screen, cell-based, 5 mM glucose, NPC library (AID 1117329;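 active means compound raises insulin release from rat beta cells at 5 mM glucose, no numeric limit stated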); settings: rat INS-1E insulin secretion, at 10 µM, stronger effect = higher value
[6] = growth inhibition of GSK3B-pretreated HCT116 cells – cell-based, CellTiter-Glo, 0.2 to 20 µM (AID 1117336;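 active means compounds lowering colon cancer cell viability after pretreatment blocking the GSK3B kinase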); settings: HCT116 viability after GSK3B inhibitor, at 20 µM, stronger effect = higher value
[7] = inhibition of endothelial tube formation, primary screen, imaging, VEGF stimulated, CD31 staining, tube area, NPC library (AID 1117340;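 active means compound that reduces growth-factor-driven endothelial tube area in a mixed cell culture, no cutoff stated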); settings: VEGF-stimulated ADSC/ECFC co-culture, at 10 µM, stronger effect = higher value
[8] = glucagon-like peptide 1 release enhancers, primary assay, NCI-H716 cell line, NPC library (AID 1117341;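 active means compound raises GLP1 secretion from the human gut endocrine cells, with no numeric limit stated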); settings: NCI-H716 cells, at 10 µM, stronger effect = higher value
[9] = HCT116 colon cancer cell growth inhibition, primary screen, CellTiter-Glo luminescence, NPC library (AID 1117342;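 active means compounds that lower survival of HCT116 colon cancer cells in the luminescence readout, no numeric limit stated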); settings: at 20 µM (top of the series)
[10] = CellTiter-Glo luminescent readout of SW480 viability loss, NPC library primary (AID 1117343;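 active means compounds that lower viability of the colon cancer cells in the luminescence readout, with no numeric limit stated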); settings: CellTiter-Glo luminescence; at 20 µM (top of the series)
[11] = decreased DLD-1 cellular survival, CellTiter-Glo luminescent readout, NPC compound collection, primary HTS (AID 1117346;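 active means compounds that lower survival of DLD-1 colon cancer cells in the luminescence readout, no cutoff given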); settings: DLD-1 viability, CellTiter-Glo luminescence; at 20 µM (top of the series)
[12] = target: 6-phosphogluconate dehydrogenase, decarboxylating (Homo sapiens) (UniProt P52209); assay: 6PGD enzyme inhibitors, primary screen, biochemical, human, recombinant enzyme, NADPH absorbance (AID 1159550;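 active means at least 20% inhibition of 6-phosphogluconate dehydrogenase activity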); settings: recombinant 6PGD, NADPH absorbance 341 nm; at 10 µM; stronger effect = higher value
[13] = differential killing of epithelial or mesenchymal cells, primary screen, imaging, PC-3E GFP, TEM4-18 mCherry, co-culture (AID 1345086;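 active means compounds killing one labelled cell type while sparing the other, by normalised counts and ratio limits, not self-fluorescent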;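 on all read-outs here: cells exposed to compound for 72 h before imaging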;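 on red/green cell ratio (normalised): normalised mesenchymal count divided by normalised epithelial count so high means epithelial killing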); settings: imaging cell counts, at 1 µM; for red/green cell ratio (normalised): actives lie on both sides
[14] = test system: Aerobactin synthetase IucA (Klebsiella pneumoniae hvKP1); assay: Biochemical IucA enzyme inhibition primary screen of the Spectrum library (AID 1346200); settings: malachite green pyrophosphate, A620, at 8 µM, stronger effect = lower value;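 further: 100% = wells without compound and 0% = wells lacking enzyme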
[15] = survival rescue of mitochondrial mutant cells in low glucose, primary screen, MELAS cybrids, Rieske KO mouse fibroblasts, CellTiter-Glo (AID 1508586;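 active means mean z-score across replicates of 1.96 or higher in either the MELAS or the Rieske mutant cell line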;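 further: z relative to plate mean and SD of compound and empty wells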)
[16] = target: NAD(+) hydrolase SARM1 (Homo sapiens) (UniProt Q6SZW1); assay: SARM1 TIR NADase inhibitors, cell lysate, NAD-Glo luminescence (AID 1508614;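 active means compound whose remaining NAD level is above about 45 nM, limit read from the data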); settings: SAM-TIR HEK293T lysate NADase, at 1 µM, stronger effect = higher value
[17] = target: Mitogen-activated protein kinase 7 (Homo sapiens) (UniProt Q13164); assay: ERK5 transactivation activators in reporter cells, primary screen, cell-based, HTS (AID 1508626;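 active means luciferase signal above three times the same-plate solvent-only control wells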;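 further: luciferase driven by Gal4-ERK5 fusion binding five Gal4 sites before minimal TATA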); settings: HeLa Gal4-ERK5 transactivation, 18 h, at 5 µM, stronger effect = higher value
[18] = viability rescue of complex I mutant cybrids, primary screen, cell-based, galactose medium, ATP luminescence (AID 1645843;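 active means z-score of at least 1.8 in each of two replicates, scored against plate mean and spread of sample wells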;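 further: positive z means more ATP and so rescue of galactose-driven cybrid death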); settings: complex I mutant cybrid cells, 72 h, stronger effect = higher value
[19] = liver-stage malaria parasite growth inhibition, primary screen, cell-based, HepG2, luciferase luminescence, HepG2 viability (AID 624349; in the data active means parasite load remaining mostly below about 12%, no sharp cut-off; inactive means mostly above about 10%;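 further: 100% = mean of DMSO negative control wells on the same plate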); settings: P. berghei liver stage in HepG2, luciferase luminescence, concentration not given here; parasite load remaining: stronger effect = lower value; viability: measured here: HepG2 viability without parasites
[20] = sensitizers of A549 cells to miR-34 induction, primary screen, imaging, A549 dox-inducible miR-34, nuclei and caspase counts (AID 1347080;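 active means compounds whose cell count with miR-34 switched on is under 0.7 times the count with it off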); settings: A549 miR-34 inducible, Hoechst nuclei count, 48 h
[21] = measured here: epithelial PC-3E GFP cell survival
[22] = measured here: mesenchymal TEM4-18 mCherry cell survival
[23] = MELAS cybrid survival, CellTiter-Glo 48 h, stronger effect = higher value
[24] = Rieske KO mouse fibroblast survival, CellTiter-Glo 72 h
[25] = measured here: relative caspase fold change +Dox/-Dox
[26] = measured here: total cells with miR-34 induction, stronger effect = lower value
[27] = measured here: total cells without miR-34 induction

Sequence of NAD(+) hydrolase SARM1 (Homo sapiens) (Q6SZW1 whole entry, looked up, the tested form may be a part): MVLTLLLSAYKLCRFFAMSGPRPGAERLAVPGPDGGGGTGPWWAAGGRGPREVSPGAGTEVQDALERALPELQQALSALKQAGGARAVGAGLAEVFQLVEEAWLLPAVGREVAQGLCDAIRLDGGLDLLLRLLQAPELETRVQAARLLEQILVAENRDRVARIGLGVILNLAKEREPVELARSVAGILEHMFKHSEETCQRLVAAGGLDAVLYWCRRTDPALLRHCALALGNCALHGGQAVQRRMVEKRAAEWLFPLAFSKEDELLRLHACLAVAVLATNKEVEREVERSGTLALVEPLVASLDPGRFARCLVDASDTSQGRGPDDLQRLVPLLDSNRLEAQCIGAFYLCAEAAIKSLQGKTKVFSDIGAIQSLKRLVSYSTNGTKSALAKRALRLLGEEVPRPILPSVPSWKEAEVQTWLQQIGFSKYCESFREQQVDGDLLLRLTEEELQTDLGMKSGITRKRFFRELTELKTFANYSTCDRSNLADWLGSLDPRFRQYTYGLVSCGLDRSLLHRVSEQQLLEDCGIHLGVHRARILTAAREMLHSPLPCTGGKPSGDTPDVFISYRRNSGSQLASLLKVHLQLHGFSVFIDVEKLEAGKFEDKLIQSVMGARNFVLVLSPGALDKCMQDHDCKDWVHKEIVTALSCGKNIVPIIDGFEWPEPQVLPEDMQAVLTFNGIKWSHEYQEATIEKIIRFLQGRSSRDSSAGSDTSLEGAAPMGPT
Sequence of Mitogen-activated protein kinase 7 (Homo sapiens) (Q13164 whole entry, looked up, the tested form may be a part): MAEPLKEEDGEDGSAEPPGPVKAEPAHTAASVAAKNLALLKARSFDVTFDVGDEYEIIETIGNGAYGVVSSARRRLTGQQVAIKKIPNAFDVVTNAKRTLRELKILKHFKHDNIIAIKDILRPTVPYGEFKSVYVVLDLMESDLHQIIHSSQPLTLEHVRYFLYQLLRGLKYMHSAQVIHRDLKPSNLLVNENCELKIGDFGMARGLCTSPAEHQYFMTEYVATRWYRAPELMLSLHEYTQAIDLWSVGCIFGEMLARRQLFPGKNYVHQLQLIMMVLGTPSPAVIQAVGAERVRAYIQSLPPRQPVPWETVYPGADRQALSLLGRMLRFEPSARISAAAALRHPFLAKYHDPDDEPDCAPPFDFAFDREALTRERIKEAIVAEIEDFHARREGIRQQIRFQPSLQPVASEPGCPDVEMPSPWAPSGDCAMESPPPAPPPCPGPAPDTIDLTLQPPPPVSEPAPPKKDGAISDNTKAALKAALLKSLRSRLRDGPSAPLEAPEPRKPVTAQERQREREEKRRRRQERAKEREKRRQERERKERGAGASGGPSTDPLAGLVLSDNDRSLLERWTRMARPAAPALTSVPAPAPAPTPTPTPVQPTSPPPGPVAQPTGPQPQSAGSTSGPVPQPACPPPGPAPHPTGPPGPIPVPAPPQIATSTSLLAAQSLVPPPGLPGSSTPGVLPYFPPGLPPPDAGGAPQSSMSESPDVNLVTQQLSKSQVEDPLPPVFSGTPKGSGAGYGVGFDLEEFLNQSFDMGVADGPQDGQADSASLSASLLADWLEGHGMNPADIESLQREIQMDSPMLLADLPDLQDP
Sequence of 6-phosphogluconate dehydrogenase, decarboxylating (Homo sapiens) (P52209 whole entry, looked up): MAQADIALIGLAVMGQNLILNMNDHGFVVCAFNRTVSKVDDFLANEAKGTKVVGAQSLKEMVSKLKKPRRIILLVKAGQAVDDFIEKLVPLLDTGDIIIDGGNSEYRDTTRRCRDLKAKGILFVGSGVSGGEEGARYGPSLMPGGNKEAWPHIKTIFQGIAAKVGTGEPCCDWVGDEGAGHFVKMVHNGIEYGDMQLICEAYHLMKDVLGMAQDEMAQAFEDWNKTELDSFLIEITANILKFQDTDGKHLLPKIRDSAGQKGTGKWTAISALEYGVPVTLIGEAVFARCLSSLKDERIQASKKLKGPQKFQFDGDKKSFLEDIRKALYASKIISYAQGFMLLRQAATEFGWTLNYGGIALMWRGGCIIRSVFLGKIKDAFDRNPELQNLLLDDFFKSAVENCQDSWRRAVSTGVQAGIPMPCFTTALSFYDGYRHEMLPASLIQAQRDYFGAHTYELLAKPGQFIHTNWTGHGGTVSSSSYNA

O=C(O)CCCc1ccc(N(CCCl)CCCl)cc1
active: tube area decrease [7] 87%
inactive: period change [2] -0.09 h | fluorescence ratio (interference) [3] 1 | nuclear beta-catenin stimulation ([4]; at 10 µM) 3.6% | insulin secretion stimulation [5] -0.1% | viability decrease [6] 49.8% | GLP1 secretion stimulation [8] -0.8% | inhibition of viability [9] 8.83% | viability decrease (inhibition) [10] 3.9% | viability decrease (inhibition) [11] 2.6% | inhibition [12] -1.4% | red/green cell ratio (normalised) [13] 0.75 | activity remaining [14] 115% | z-score [15, 23] -0.116 and 0.451 | remaining NAD [16] 10 nM | luciferase signal [17] 144 AU | z-score [18] -0.065 and 0.565
0.9: normalised cell number [13, 22]
1.2: normalised cell number [13, 21]
-0.284 and -0.412: z-score [15, 24]
25.6%: inhibition [1]
-1.1%: nuclear beta-catenin stimulation ([4]; stimulation, at 2 µM)

N[C@@H](Cc1ccc(N(CCCl)CCCl)cc1)C(=O)O
0.77: normalised cell number [13, 22]
inactive: parasite load remaining [19] 85.5% and 46.9% | nuclear beta-catenin stimulation ([4]; at 10 µM) 5.3% | insulin secretion stimulation [5] -2.1% | GLP1 secretion stimulation [8] 0.9% | inhibition of viability [9] 11.2% | viability decrease (inhibition) [10] 8.5% | viability decrease (inhibition) [11] 8.7% | inhibition [12] -5.9% | red/green cell ratio (normalised) [13] 0.83 | activity remaining [14] 104% | fold change ([20]; stronger effect = lower value) 0.909 and 0.963 | z-score [15, 23] 0.0989 | remaining NAD [16] 10 nM | luciferase signal [17] 40 AU | z-score [18] -1.76
-1.1%: nuclear beta-catenin stimulation ([4]; stimulation, at 2 µM)
3400 and 2500: cell count [20, 26]
1.01 and 1.57: fold change [20, 25]
-1.05: z-score [15, 24]
3740 and 2600: cell count [20, 27]
9.42%: inhibition [1]
active: viability decrease [6] 57.9% | tube area decrease [7] 89.6%
0.94: normalised cell number [13, 21]
102% and 79%: viability [19]

CCC1(c2ccc(N)cc2)CCC(=O)NC1=O (stereo not drawn)
1.36: normalised cell number [13, 21]
-0.0248 and -0.0255 and -0.773: z-score [15, 24]
1.2: normalised cell number [13, 22]
inactive: period change [2] 0.015 h | fluorescence ratio (interference) [3] 1 | nuclear beta-catenin stimulation ([4]; at 10 µM) -0.3% | insulin secretion stimulation [5] -2.7% | viability decrease [6] -4.4% | tube area decrease [7] 14.2% | GLP1 secretion stimulation [8] 4.2% | inhibition of viability [9] -0.6% | viability decrease (inhibition) [10] 45.3% | viability decrease (inhibition) [11] 10% | inhibition [12] 13.3% | red/green cell ratio (normalised) [13] 0.89 | activity remaining [14] 112% | z-score [15, 23] -0.397 and 0.19 and 0.162 | remaining NAD [16] 10 nM | luciferase signal [17] 56 AU | z-score [18] 0.24 and 0.82 and 0.775
22.4%: inhibition [1]
-0.3%: nuclear beta-catenin stimulation ([4]; stimulation, at 2 µM)

CCCC(C)(COC(N)=O)COC(=O)NC(C)C (stereo not drawn)
17.5%: inhibition [1]
11200 and 10200 and 12600: cell count [20, 27]
1.23: normalised cell number [13, 22]
1.17: normalised cell number [13, 21]
-0.6%: nuclear beta-catenin stimulation ([4]; stimulation, at 2 µM)
1.07 and 1.02 and 3.4: fold change [20, 25]
0.223: z-score [15, 24]
10700 and 9140 and 11300: cell count [20, 26]
inactive: period change [2] 0.065 h | fluorescence ratio (interference) [3] 1 | nuclear beta-catenin stimulation ([4]; at 10 µM) 0.1% | insulin secretion stimulation [5] 3.4% | viability decrease [6] -38.7% | tube area decrease [7] 14.3% | GLP1 secretion stimulation [8] -1.3% | inhibition of viability [9] -14.1% | viability decrease (inhibition) [10] -5.3% | viability decrease (inhibition) [11] -12.4% | inhibition [12] -0.85% | red/green cell ratio (normalised) [13] 1.05 | activity remaining [14] 115% | fold change ([20]; stronger effect = lower value) 0.952 and 0.896 and 0.902 | z-score [15, 23] 0.305 | remaining NAD [16] 10 nM | luciferase signal [17] 40 AU | z-score [18] 1.27

O=C(CCCN1CCC2(CC1)C(=O)NCN2c1ccccc1)c1ccc(F)cc1
active: viability decrease [6] 51.6% | inhibition of viability [9] 60.5% | viability decrease (inhibition) [10] 95.2% | viability decrease (inhibition) [11] 83.7%
inactive: period change [2] 0.035 h | fluorescence ratio (interference) [3] 1 | nuclear beta-catenin stimulation ([4]; at 10 µM) 0.4% | insulin secretion stimulation [5] 1.8% | tube area decrease [7] -3.9% | GLP1 secretion stimulation [8] 8% | inhibition [12] -2.11% | red/green cell ratio (normalised) [13] 1.18 | activity remaining [14] 110% | z-score [15, 23] 0.0809 and 0.865 | remaining NAD [16] 10 nM | luciferase signal [17] 60 AU | z-score [18] -1.13 and 1.23 and -1.53
1.1: normalised cell number [13, 22]
-0.502 and 0.666: z-score [15, 24]
5.7%: nuclear beta-catenin stimulation ([4]; stimulation, at 2 µM)
-14.9%: inhibition [1]
0.93: normalised cell number [13, 21]

CCCC1CCCCN1 (stereo not drawn)
0.1%: nuclear beta-catenin stimulation ([4]; stimulation, at 2 µM)
inactive: nuclear beta-catenin stimulation ([4]; at 10 µM) 0.5% | insulin secretion stimulation [5] -0.9% | viability decrease [6] -0.7% | tube area decrease [7] 2.4% | GLP1 secretion stimulation [8] 0% | inhibition of viability [9] -0.2% | viability decrease (inhibition) [10] 8% | viability decrease (inhibition) [11] -1.85% | inhibition [12] 18.6%

CC(NC(C)(C)C)C(=O)c1cccc(Cl)c1 (stereo not drawn)
1.16: normalised cell number [13, 22]
7.1%: nuclear beta-catenin stimulation ([4]; stimulation, at 2 µM)
1.04: normalised cell number [13, 21]
inactive: period change [2] 0.18 h | fluorescence ratio (interference) [3] 1 | nuclear beta-catenin stimulation ([4]; at 10 µM) -0.1% | insulin secretion stimulation [5] 0.3% | viability decrease [6] -43.9% | tube area decrease [7] 9.3% | GLP1 secretion stimulation [8] 0.3% | inhibition of viability [9] 9.97% | viability decrease (inhibition) [10] 30.2% | viability decrease (inhibition) [11] -10.5% | inhibition [12] -4.52% | red/green cell ratio (normalised) [13] 1.12 | activity remaining [14] 97% | z-score [15, 23] -0.0615 and 0.02 and 0.556 | remaining NAD [16] 10 nM | luciferase signal [17] 52 AU
-0.319 and -0.308 and 0.695: z-score [15, 24]
